The values that follow come from PubChem BioAssay (EPA / NIEHS).

Records with an inconclusive call do not appear. Active and inactive are the calls of the source. The calls were made as follows: active = hit-call score of the fitted dose curve at least 0.9, where 1 is the maximum; inconclusive = response in the unintended direction; inactive = score below 0.9.

For this experiment, the target named is human Muscarinic, M4 Receptor, CHRM4 (gene 1132) (UniProt P08173). The experiment in a line: NVS_GPCR_hM4: NovaScreen (NVS) G Protein-Coupled Receptor Assay for human Muscarinic, M4 Receptor (AID 2283274). How it is done: NVS_GPCR_hM4 is a biochemical, single-readout assay that uses extracted gene-proteins from CHO in a cell-free assay. Measurements were taken 1 hour after chemical dosing in a 96-well plate.NVS_GPCR_hM4 is one of one assay component(s) measured or calculated from the NVS_GPCR_hM4 assay. It is designed to make measurements of radioligand binding, a form of binding reporter, as detected with scintillation counting signals by Filter-based radiodetection technology.Data from the assay component NVS_GPCR_hM4 was analyzed into 1 assay endpoint. This assay endpoint, NVS_GPCR_hM4, was analyzed in the positive analysis fitting direction relative to DMSO as the negative control and baseline of activity. Using a type of binding reporter, loss-of-signal activity can be used to understand changes in the binding as they relate to the gene CHRM4. Furthermore, this assay endpoint can be referred to as a primary readout, because the performed assay has only produced 1 assay endpoint. To generalize the intended target to other relatable targets, this assay endpoint is annotated to the gpcr intended target family, where the subfamily is rhodopsin-like receptor.
human Muscarinic, M4 Receptor, CHRM4 (gene 1132), sequence (P08173 whole entry, looked up): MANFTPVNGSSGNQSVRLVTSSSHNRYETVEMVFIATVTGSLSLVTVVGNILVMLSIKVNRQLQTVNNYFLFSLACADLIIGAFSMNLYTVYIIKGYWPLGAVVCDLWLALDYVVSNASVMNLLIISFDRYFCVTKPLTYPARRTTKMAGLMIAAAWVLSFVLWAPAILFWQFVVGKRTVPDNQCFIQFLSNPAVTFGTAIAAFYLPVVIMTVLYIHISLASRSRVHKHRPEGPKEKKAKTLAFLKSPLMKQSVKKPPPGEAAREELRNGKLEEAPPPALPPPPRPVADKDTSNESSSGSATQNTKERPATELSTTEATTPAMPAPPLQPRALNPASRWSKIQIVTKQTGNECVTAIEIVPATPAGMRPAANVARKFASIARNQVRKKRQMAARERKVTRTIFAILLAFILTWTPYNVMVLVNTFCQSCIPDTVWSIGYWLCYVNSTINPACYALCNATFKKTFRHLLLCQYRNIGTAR
Binding assays used specific radioligands (tritiated, iodinated) with non-radioactive competitive displacement ligands in agonist or antagonist protocols (as indicated) and various reference compounds and inhibitors to titrate specific binding to receptors and transporters. Most enzyme assays (CYPs, kinases, phosphatases, proteases, HDACs) used recombinant protein and specific substrates (fluorescence mostly, some colorimetric and radioactive) and inhibitors, followed by a biochemical separation of substrate and product. All assays for the biochemical HTS were initially run in duplicate at a single concentration (10 uM for CYP450 assays and 25 uM for all others). […] Each assay was run with positive and negative controls, and concurrent controls on every plate. The follow-up (secondary) screen tested active chemical-pairs in concentration series, as well as a few additional assays not tested in the primary screen, some selected negative inactives, and several cases re-run in the concentration series for confirmatory purposes.
On to `Cc1[nH]cnc1C[C@H]1CCc2c(C)c3ccccc3n2C1=O`, for which the compound was classed as inactive.

As to `CCCN(C1CCN(C(=O)C2CCNCC2)CC1)[C@@H]1CCc2ccc(OC)cc2C1`, the AC50 is 0.00683 µM (active).

Consider `CCOC(=O)c1ccc(C2CCC(NC[C@H](O)COc3ccc(O)c(NS(C)(=O)=O)c3)CC2)cc1` (stereo partly specified), for which the half-maximal activity concentration (AC50) is 11.9 µM (active).

`CCN(C(=O)c1cc(C)cc(OC[C@H](C)Nc2ccncc2)c1)C(C)C`: the AC50 is 11.3 µM (active).

`CCc1cc(SCc2sc(-c3ccc(C(F)(F)F)cc3)nc2CN2CCN(c3ccc(OC)cc3)CC2)ccc1OCC(=O)O`: the AC50 was 35.7 µM (active).

As for `CC[C@H]1CC[C@H](NCc2cc3c(cc2OC)[C@H]2C[C@H]2C(=O)N3C)[C@H](c2ccccc2)N1`, the AC50 is 2.31 µM (active).

For the compound `COCCOc1cc2cc(C(=O)NC3CCN(C(C)C)CC3)n(CC(=O)Nc3ccc(Cl)cn3)c2cn1`, the result was inactive.

Turning to `COc1cccc(-c2ccc(/C=C\CN3CCCCCC3)cc2Cl)c1`, the AC50 is 1.22 µM (active).

With `CCOc1cccc(-n2cc(C(=O)N3CCN(c4cc(C(=O)O)c5ccccc5c4)CC3)nc2-c2ccc(C)cc2)c1`, the concentration at half-maximal activity (AC50) is 26.1 µM (active).

With `CCOC(=O)COc1ccc2c(c1)CC(NCC(O)c1cccc(Cl)c1)CC2` (stereo unspecified), the half-maximal activity concentration (AC50) was 1.92 µM (active).

Consider `Nc1ccc(Nc2ccccc2)cc1`, for which the concentration at half-maximal activity (AC50) is 16.6 µM (active).

Usually AC50 stands for the concentration at which the activity in the assay is half-maximal.
